PubChem BioAssay AID1159580 (chemical genetic matrix, 2015)
About 2,000 (36%) of roughly 5,500 compounds were called active. Another 18% or so got no clear call; they are omitted. Rule as the data show it: active = normalized growth mostly below about 0.91 (no sharp cut-off); inconclusive = no clear call, values can overlap the other calls; inactive = mostly above about 0.92. Some of the results follow.

Assay: chemical genetic growth profiling, strain panel (AID 1159580);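 also: tested at 20 µM; growth read once vehicle control cultures reached saturation at 30 °C; 1 = growth at the plate median or of vehicle wells; lower values mean less growth of the strain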
Details: growth OD

Measured: normalized growth

Oc1c(Br)cc(Br)c2cccnc12
active: S. cerevisiae deletion strains, locus YJR075W, strain HOC1, hits give low values 0.0682 | S. cerevisiae deletion strains, locus YKL009W, strain mrt4, hits give low values 0.0898 | S. cerevisiae deletion strains, locus YKL068W, hits give low values 0.0659 | S. cerevisiae deletion strains, locus YKL085W, strain MDH1 (second series), hits give low values 0.0622 | S. cerevisiae deletion strains, locus YKL085W, strain MDH1, hits give low values 0.0622 | S. cerevisiae deletion strains, locus YKL160W, strain elf1, hits give low values 0.0686 | S. cerevisiae deletion strains, locus YKL190W, strain CNB1, hits give low values 0.049 | S. cerevisiae deletion strains, locus YKR001C, strain vps1, hits give low values 0.0714 | S. cerevisiae deletion strains, locus YKR026C, strain gcn3, hits give low values 0.0599 | S. cerevisiae deletion strains, locus YKR091W, strain srl3, hits give low values 0.0574 | S. cerevisiae deletion strains, locus YLL001W, strain dnm1, hits give low values 0.0635 | S. cerevisiae deletion strains, locus YLL026W, hits give low values 0.065 | S. cerevisiae deletion strains, locus YLL041C, strain sdh2, hits give low values 0.0602 | S. cerevisiae deletion strains, locus YLR027C, strain aat2, hits give low values 0.0544 | S. cerevisiae deletion strains, locus YLR039C, strain RIC1, hits give low values 0.0808 | S. cerevisiae deletion strains, locus YLR058C, strain SHM2, hits give low values 0.0497 | S. cerevisiae deletion strains, locus YLR102C, strain apc9, hits give low values 0.0675 | S. cerevisiae deletion strains, locus YLR113W, strain HOG1, hits give low values 0.164 | S. cerevisiae deletion strains, locus YLR221C, strain rsa3, hits give low values 0.061 | S. cerevisiae deletion strains, locus YLR258W, strain gsy2, hits give low values 0.0604 | S. cerevisiae deletion strains, locus YLR262C, strain YPT6 (second series), hits give low values 0.0797 | S. cerevisiae deletion strains, locus YLR262C, strain YPT6, hits give low values 0.106 | S. cerevisiae deletion strains, locus YLR268W, strain sec22, hits give low values 0.0737 | S. cerevisiae deletion strains, locus YLR320W, strain mms22, hits give low values 0.0804 | S. cerevisiae deletion strains, locus YLR330W, strain CHS5, hits give low values 0.0542 | S. cerevisiae deletion strains, locus YLR342W, strain FKS1 (second series), hits give low values 0.0742 | S. cerevisiae deletion strains, locus YLR342W, strain FKS1, hits give low values 0.0656 | S. cerevisiae deletion strains, locus YLR357W, strain rsc2, hits give low values 0.121 | S. cerevisiae deletion strains, locus YLR370C, strain arc18, hits give low values 0.0663 | S. cerevisiae deletion strains, locus YLR371W, strain rom2, hits give low values 0.0714 | S. cerevisiae deletion strains, locus YLR384C, strain iki3, hits give low values 0.0612 | S. cerevisiae deletion strains, locus YLR418C, strain cdc73, hits give low values 0.11 | S. cerevisiae deletion strains, locus YML016C, strain PPZ1, hits give low values 0.0489 | S. cerevisiae deletion strains, locus YML032C, strain rad52, hits give low values 0.0748 | S. cerevisiae deletion strains, locus YML120C, strain ndi1, hits give low values 0.0584 | S. cerevisiae deletion strains, locus YML124C, strain tub3, hits give low values 0.067 | S. cerevisiae deletion strains, locus YMR058W, strain fet3, hits give low values 0.0605 | S. cerevisiae deletion strains, locus YMR078C, strain ctf18, hits give low values 0.0799 | S. cerevisiae deletion strains, locus YMR125W, strain sto1, hits give low values 0.0777 | S. cerevisiae deletion strains, locus YMR129W, hits give low values 0.0576 | S. cerevisiae deletion strains, locus YMR205C, strain PFK2, hits give low values 0.0851 | S. cerevisiae deletion strains, locus YMR223W, strain ubp8, hits give low values 0.0723 | S. cerevisiae deletion strains, locus YMR231W, strain pep5, hits give low values 0.0707 | S. cerevisiae deletion strains, locus YMR263W, strain SAP30, hits give low values 0.0608 | S. cerevisiae deletion strains, locus YMR307W, strain GAS1, hits give low values 0.111 | S. cerevisiae deletion strains, locus YNL067W, strain RPL9B, hits give low values 0.0529 | S. cerevisiae deletion strains, locus YNL071W, strain lat1, hits give low values 0.061 | S. cerevisiae deletion strains, locus YNL128W, strain TEP1, hits give low values 0.0661 | S. cerevisiae deletion strains, locus YNL153C, strain GIM3, hits give low values 0.0523 | S. cerevisiae deletion strains, locus YNL183C, strain NPR1, hits give low values -0.0047 | S. cerevisiae deletion strains, locus YNL209W, strain ssb2, hits give low values 0.0598 | S. cerevisiae deletion strains, locus YNL233W, strain BNI4, hits give low values 0.0553 | S. cerevisiae deletion strains, locus YNL248C, strain rpa49, hits give low values 0.0858 | S. cerevisiae deletion strains, locus YNL250W, strain rad50, hits give low values 0.0799 | S. cerevisiae deletion strains, locus YNL271C, strain bni1, hits give low values 0.075 | S. cerevisiae deletion strains, locus YNL298W, strain CLA4, hits give low values 0.0729 | S. cerevisiae deletion strains, locus YNL307C, strain MCK1, hits give low values 0.078 | S. cerevisiae deletion strains, locus YNL322C, strain KRE1 (second series), hits give low values 0.0637 | S. cerevisiae deletion strains, locus YNL322C, strain KRE1, hits give low values 0.0493 | S. cerevisiae deletion strains, locus YNR049C, strain mso1, hits give low values 0.0578 | S. cerevisiae deletion strains, locus YNR052C, strain pop2, hits give low values 0.0694 | S. cerevisiae deletion strains, locus YOL006C, strain TOP1, hits give low values 0.108 | S. cerevisiae deletion strains, locus YOL012C, strain htz1 0.189 | S. cerevisiae deletion strains, locus YOL147C, strain pex11, hits give low values 0.0679 | S. cerevisiae deletion strains, locus YOR001W, strain rrp6, hits give low values 0.0757 | S. cerevisiae deletion strains, locus YOR061W, strain CKA2, hits give low values 0.048 | S. cerevisiae deletion strains, locus YOR069W, strain VPS5, hits give low values 0.0497 | S. cerevisiae deletion strains, locus YOR070C, strain gyp1, hits give low values 0.59 | S. cerevisiae deletion strains, locus YOR080W, strain dia2, hits give low values 0.0706 | S. cerevisiae deletion strains, locus YOR083W, strain WHI5, hits give low values 0.0621 | S. cerevisiae deletion strains, locus YOR106W, strain vam3, hits give low values 0.0686 | S. cerevisiae deletion strains, locus YOR136W, strain idh2, hits give low values 0.0816 | S. cerevisiae deletion strains, locus YOR144C, strain elg1, hits give low values 0.0654 | S. cerevisiae deletion strains, locus YOR184W, strain ser1, hits give low values 0.0794 | S. cerevisiae deletion strains, locus YOR231W, strain MKK1, hits give low values 0.109 | S. cerevisiae deletion strains, locus YOR265W, strain rbl2, hits give low values 0.0573 | S. cerevisiae deletion strains, locus YOR270C, strain vph1, hits give low values 0.102 | S. cerevisiae deletion strains, locus YOR290C, strain snf2, hits give low values 0.0632 | S. cerevisiae deletion strains, locus YOR316C, strain cot1, hits give low values 0.0675 | S. cerevisiae deletion strains, locus YPL051W, strain arl3, hits give low values 0.0637 | S. cerevisiae deletion strains, locus YPL055C, strain LGE1, hits give low values 0.0663 | S. cerevisiae deletion strains, locus YPL078C, strain atp4, hits give low values 0.0651 | S. cerevisiae deletion strains, locus YPL106C, strain sse1, hits give low values 0.115 | S. cerevisiae deletion strains, locus YPL240C, strain hsp82, hits give low values 0.0569 | S. cerevisiae deletion strains, locus YPL241C, strain CIN2, hits give low values 0.0508 | S. cerevisiae deletion strains, locus YPL256C, strain CLN2, hits give low values 0.126 | S. cerevisiae deletion strains, locus YPR119W, strain clb2, hits give low values 0.0704 | S. cerevisiae deletion strains, locus YPR141C, strain kar3, hits give low values 0.0795 | S. cerevisiae deletion strains, locus YPR163C, strain tif3, hits give low values 0.0768 | S. cerevisiae deletion strains, locus YPR167C, strain met16, hits give low values 0.0675 | S. cerevisiae deletion strains, strain wtn01, hits give low values 0.076 | S. cerevisiae strains, strain wild type, hits give low values 0.0486
